Bioassay records as filed in PubChem BioAssay.
Rows were chosen to be rich in hits. Some 8% of all compounds tested hit in one or more screens of this group.
HT1080 IDH1KD tx: toxicity to HT-1080 IDH1 knockdown cells (counter line) | AID 686971 | Potency, µM (top dose mostly 46.1 µM), for inactives: top-dose activity, negative = toxicity, hits mostly cytotoxic | HT-1080 IDH1 knockdown viability, ATP luminescence, 48 h | actives 2% (n = 360,000);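 note: 0% = DMSO wells and -100% = cell-free medium wells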
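IDH1KD HT-1080 cells, 750/well, RPMI + 5% FBS; compound pinned after 2 h settling; 48 h, 37 °C; CellTiter-Glo luminescence; % activity normalised to DMSO and no-cell wells; curves fitted, classed by r2 and efficacy.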
KB-V1 cytotox: kills drug-selected multidrug resistant KB-V1 cells. KB-V1 MDR cells viability, CellTiter-Glo, 72 h. Potency, µM (doses to about 46.1 µM), usual class: cytotoxic. actives 3.4% (n = 400,000). AID 1347076; note: % is set by controls: 0 for no effect and ±100 for the full control effect; nearly all actives have a fitted effect of over 60% in size
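Readout: CellTiter-Glo luminescence, 10 min after addition. Cells: KB-V1 MDR subline, 72 h at 37 degrees C with compound. Analysis: corrected, normalized data fitted to concentration-effect curves.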
KB-3-1 tox: KB-3-1 parental cell cytotoxicity. KB-3-1 viability, CellTiter-Glo ATP luminescence, 72 h. Potency, µM (series often up to 46.1 µM), usual class: cytotoxic. actives 1.4% (n = 400,000); note: % is set by controls: 0 for no effect and ±100 for the full control effect; nearly all actives have a fitted effect of over 60% in size
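Here the drug-naive KB-3-1 line serves as comparator for MDR sub-line selectivity; cells received compound titrations, 72 h at 37 °C, then CellTiter-Glo readout.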
HT1080-NT tox: kills 2HG-producing HT-1080-NT fibrosarcoma cells; Potency, µM (doses to about 46.1 µM), inactives show at the highest dose activity, negative = less viability, most hits filed as cytotoxic; HT-1080-NT fibrosarcoma viability, CellTiter-Glo ATP luminescence, 48 h; actives 1.6% (n = 360,000);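 note: NT is the 2HG producing partner of a matched IDH1 knockdown line; 0% = DMSO-treated cells and -100% = media-only wells without cells; nearly all actives have a fitted effect of over 55% in size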
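HT-1080-NT fibrosarcoma cells (2HG-overproducing), 750 cells/well in RPMI with 5% FBS, dosed after 2 h and incubated 48 h at 37C. CellTiter-Glo luminescence normalized to DMSO and no-cell wells; concentration-response curves fitted and classed.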
SW480 rerep: induces DNA re-replication in SW480 colon adenocarcinoma cells. SW480 DNA re-replication, Hoechst DNA content imaging, 48 h. Potency, µM (top dose mostly 46.1 µM), inactives show top-dose re-replication activation, hits mostly activators. actives 1.8% (n = 340,000); note: % of control where 0% means no effect; nearly all actives have a fitted effect of over 55% in size
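Readout is total intensity of Hoechst-stained nuclei, excited at 405 nm and collected at 500-530 nm. Compound treatment lasted 48 hr at 37 C in 5% CO2 before staining.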
MCF10A rerep: DNA re-replication induction in MCF 10a cells. MCF 10A DNA re-replication, Hoechst nuclear intensity, 48 h. Potency, µM (top dose mostly 46.1 µM), for the others: at the top dose activity, positive = re-replication, actives largely listed as activators. actives 2.9% (n = 350,000); note: % of control where 0% means no effect; nearly all actives have a fitted effect of over 50% in size
* hit, by the source's call; i = inactive; ? = inconclusive; / = no result shown; ! = not confirmed by another sample; [ ] = another dose, or the depositor's remark. Calls come from the whole dose curve; as a rule, active = well fitted curve in the direction sought with a large enough effect; inconclusive = small, poorly fitted or top-dose-only effect, or another doubt; inactive = no such curve, though single readings can be large; an effect the other way counts as inactive or inconclusive. Potency is the fitted concentration of half-maximal effect.

SMILES	HT1080 IDH1KD tx	KB-V1 cytotox	KB-3-1 tox	HT1080-NT tox	SW480 rerep	MCF10A rerep
CN(C)c1nc(N)c2ncc(=S)[nH]c2n1	-19%	i	i	-5%	?	29µM*
COc1ccc(CCNC(=O)Cn2cccc2C(=O)c2ccccc2)c(OC)c1	-5%	i	i	0%	-5%	0%
Cc1ccc(CNCC(O)(c2ccccc2)c2ccc(Cl)cc2)cc1 (stereo unspecified)	?	?	i	23µM*	?	26%
CCc1nc(SCC(=O)N2CC(=O)Nc3ccccc32)c2c(C)c(C)sc2n1	8%	i	i	2%	18%	17%
CCCCNS(=O)(=O)c1ccc(NC(=O)c2c(-c3ccccc3)noc2C)cc1	/	i	i	/	/	/
CC1CN(c2ccc(NC(=S)Nc3ccc(N4CC(C)OC(C)C4)cc3)cc2)CC(C)O1 (stereo unspecified)	-14%	i	i	-6%	-1%	8%
CC1=NN(c2ccc(Br)cc2)C(=O)/C1=C/c1cccs1	?	i	i	?	?	18µM*
Cc1ccc(N2CCN(C(=O)c3ccccc3Br)CC2)c(C)c1	-1%	i	i	-13%	-6%	?
COC(=O)c1c(-c2cccs2)csc1NC(=O)COc1ccc(C)cc1	/	i	i	/	/	/
CCOc1c(Cl)cc(/C=N/NC(N)=S)cc1OC	2%	7.3µM*	i	1%	0%	20%
CC(C)CN(C(=O)COC(=O)C1c2ccccc2Oc2ccccc21)C1CCS(=O)(=O)C1 (stereo unspecified)	5%	i	i	-1%	2%[9.22 µM]	?
O=C(CCN1CCc2ccccc2C1)c1ccc2c(c1)OCCO2	-8%	?	?	-7%	16µM*	?
Cc1ccc(CN2CCSc3ccc(C(=O)N4CCN(c5ncccn5)CC4)cc32)cc1	9%	21µM*	21µM*	4%[9.24 µM]	?	?
CCC(=O)N1c2ccc(S(=O)(=O)CCC(=O)Nc3nccs3)cc2CC1C (stereo unspecified)	-4%	i	i	1%	7%[9.22 µM]	8%
CC(Sc1nnnn1-c1ccccc1)C(=O)NC1CCCC1 (stereo unspecified)	7%	13µM*	i	7%	-2%	3%
COc1ccc(/C=C/C(=O)c2c(C)nc3ccccn23)cc1	16%	?	i	16%	0%	9%
Cc1ccc(NS(=O)(=O)c2ccc3c(c2)NC(=O)CCS3)c(Br)c1	-26%	23µM*!	?	-29%	6%	0%
Cc1nn(-c2ccccc2)nc1CNC(=O)c1ncoc1-c1ccccc1	?	i	i	?	-2%	23µM*
O=C(COC(=O)c1ccc(Br)c(S(=O)(=O)N2CCOCC2)c1)NCCc1ccccc1	-4%	i	i	-1%	0%	1%
CCCCNC(=O)CCCn1c(=O)c2ccccc2n(Cc2c(C)cc(C)cc2C)c1=O	/	i	i	/	/	/
COc1ccc(/C=N/NC(=O)CCCOc2ccc(Cl)cc2Cl)cc1[N+](=O)[O-]	12%	21µM*	?	0%	-7%	2%
CCCOc1ccc(S(=O)(=O)N2CCN(C)CC2)c2ccccc12	-15%	i	i	-10%	-6%	?
CC1=CC2=NC(=O)/C(=C/c3cccn3Cc3ccccc3)C(=N)N2O1	?	?	i	?	-62%	0%
CCOc1ccccc1CNC(=O)c1c([N+](=O)[O-])c(C)nn1C	-5%	i	i	-1%	-1%	-5%
Cc1ccc(-c2nc(N/N=C/c3ccccc3[N+](=O)[O-])c3ccccc3n2)cc1	4.5µM*	i	i	?	7.3µM*	13µM*
SMILES	HT1080 IDH1KD tx	KB-V1 cytotox	KB-3-1 tox	HT1080-NT tox	SW480 rerep	MCF10A rerep
COc1cc(C(=O)Oc2ccccc2/C=N/NC(=O)c2ccc(C)cc2)cc(OC)c1OC	?	i	8.2µM*	?	?	?
Cc1nc(-c2cccnc2)sc1C(=O)Nc1cccc(C(F)(F)F)c1	18%	16µM*	i	10%	-3%	8%
CC1=NN(c2ccc(Br)cc2)C(=O)/C1=C/c1ccc(-c2ccccc2C(=O)O)o1	-6%	i	i	-6%	14%	23µM*
Cc1ccc(Oc2ccc(/C=N/O)cn2)cc1	13%	i	i	1%	?	?
CN1CCN(C(=S)NC(=O)/C=C/c2cccc3ccccc23)CC1	?	i	i	10µM*	-1%	-3%
CCOC(=O)c1ccc2nc(NC(C)=O)sc2c1	7%	i	i	15%	-13%	5%
COc1ccc(NC(=O)/C(Cl)=C(/Cl)S(=O)Cc2ccccc2)cn1 (stereo unspecified)	1.5µM*	8.2µM*	5.8µM*	5.8µM*	?	?
COc1cc(OC)cc(C(=O)Nc2ccc3c(c2)OCCO3)c1	?	9.2µM*!	16µM*!	?	-1%	-1%
O=C(O)c1ccc(-c2nc(-c3ccccc3)c(-c3cccs3)[nH]2)cc1	10%	i	i	10%	0%	1%
Cn1c(CN2CCCCC2)nc2cc(NC(=O)c3ccc(Cl)cc3)ccc21	?	?	?	?	?	23µM*
NC(N)=NS(=O)(=O)c1ccc(N/C=C/C(=O)c2ccc(Cl)c(Cl)c2)cc1	10%	i	i	1%	15µM*	?
Cc1ccc2nc(SC(C)C(=O)NC3CCCc4ccccc43)[nH]c2c1 (stereo unspecified)	-17%	21µM*	i	-1%	/	?
COc1ccc(NS(=O)(=O)c2cc(NC(=O)c3ccc(=O)[nH]c3)ccc2N2CCCC2)cc1	2.1µM*	i	3.7µM*	?	?	?
O=S(Cc1ccc(Br)cc1)Cc1nnc(SCc2ccc(Br)cc2)n1-c1ccccc1 (stereo unspecified)	?	2.9µM*	16µM*	-5%	?	23µM*
O=[N+]([O-])c1cc(/C=N/N2CCN(C3c4ccccc4-c4ccccc43)CC2)ccc1Cl	22%	?	21µM*	-1%	-8%	8%
